# According to PubChem BioAssay AID2685 (National Center for Advancing Translational Sciences (NCATS), 2010):
# Among all 320,000 compounds or so, about 2,100 (0.66%) were called active. Inconclusive results (about 53%) are left out. Calls follow the shape of the dose curve; as a rule, active = well fitted inhibition curve with a large enough effect in the signal ratio, with a control signal flat (not every such curve was filed as active); inconclusive = small, poorly fitted or top-dose-only effect, or effect the other way, or a change in a side signal; inactive = flat fitted curve, though single readings scatter; the % refers to the signal ratio. What follows is part of a selection rich in actives, with near analogues and random picks from the rest.
# Experiment: qHTS Assay for Lipid Storage Modulators in Drosophila S3 Cells;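 as to cell number change: cells counted by Cell Tracker Red CMTPX staining in the red channel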
# Conditions: BODIPY lipid droplet fluorescence, 18-24 h, cells fed with added oleic acid; cell number change: measured here: cell count max response; series mostly up to 46.1 µM
# Excerpt: NIH Molecular Libraries Probe Production Centers Network [MLPCN] NIH Chemical Genomics Center [NCGC] MLPCN Grant: 1 R03 MH085686-01 Assay Submitter (PI): Beller, Mathias; Max-Planck-Institut fur Biophysikalische Chemie NCGC Assay Overview: Storing lipids as a reservoir for energy or the anabolism of elementary metabolites is a common feature of probably all cells and is conserved from bacteria to humans. The universal cellular lipid storage organelle is the so-called lipid storage droplet (LD). Although ubiquitous, LDs share a simple structure composed of a hydrophobic core that harbors the storage lipids, which is shielded by a droplet-specific phospholipid monolayer to which proteins are attached. The current model of LD biogenesis involves an incorporation of the lipid core into the membrane leaflets of the endoplasmic reticulum (ER) followed by a subsequent budding-like maturation of a LD, which ultimately pinches off. Once released, LD volume can increase by localized lipogenesis or fusion of existing droplet. Storage lipids are re-mobilized enzymatically by lipase activity. Lipase regulation in the adipocyte is heavily studied and involves multiple components including catecholamine signaling, the LD-associated proteins Perilipin and comparative gene identification (CGI-58) and at least two lipases named hormone sensitive lipase (HSL) and adipocyte triglyceride lipase (ATGL). LD regulation outside of the adipocyte is poorly understood and only few components are known. However, there is an urgent need to learn more about ectopic fat depots as mislocalized storage of lipids, for example in the liver or muscle, is an eminent health problem associated with insulin resistance or the metabolic syndrome. We developed a laser-scanning cytometer assay to enable 1,536-well screening and combined the results of the small molecules screen with an RNAi database based on lipid storage.
# Triacsin C (Sigma-Aldrich T-4540), an inhibitor of long-chain fatty acyl CoA synthetase that blocks synthesis of triglycerides, was used as a positive control for lipid under-storage. A total of 23 nL of compound solution of different concentrations were transferred to the assay plates using a Kalypsys pin tool equipped with a 1,536-pin array containing 10-nL slotted pins (FP1S10, 0.457-mm diameter, 50.8 mm long; V&P Scientific). One microliter of oleic acid (400 uM) was added, and the plate was lidded with stainless steel rubber gasket lined lids containing pinholes. […] Fluorescence was detected by excitation of the fluorophores with a 488-nm laser on an Acumen Explorer (TTP Lab Tech). The total intensity in channel 2 (500-530 nm) reflected lipid droplet accumulation. Cells were detected using channel 3 (575-640 nm) with 5-um width and 100-um depth filters. The ratio of the number of objects in PMT channel 2 over the number of objects in PMT channel 3 was also calculated. Percent activity was computed relative to an internal control (100% inhibited lipid droplet deposition due to the presence of 20 uM Triacsin C), which was added to 32 wells/plate.
# Potency is read from the fitted curve at half-maximal effect.
SMILES,Potency,cell number change
Cc1cc(Nc2c(C)n(C)n(-c3ccccc3)c2=O)c2ccccc2n1,inactive,-23.8%
C/C(=N\NC(=O)c1cccc([N+](=O)[O-])c1)c1cccc(NC(=O)C2CC2)c1,inactive,-1.94%
CN(C)S(=O)(=O)N1CCN(C(=O)c2ccccc2)CC1,23.1 µM (active),10.4%
COc1ccc(/C=C2\SC(=S)N(CCC(=O)Nc3cccc(O)c3)C2=O)cc1OC,inactive,-7.94%
Cc1ccc(SCc2cc(=O)n3ccsc3n2)c(C)c1,inactive,-12.5%
CCc1ccc(OCCNC(=O)c2ccc(S(=O)(=O)N(C)C)cc2)cc1,inactive,-5.09%
Cc1cc(OCC(=O)NNC(=S)NCC2CCCO2)cc(C)c1Cl (configuration not stated),inactive,-9.63%
Cc1ccc(-n2c(N)cc(=O)nc2SCC(=O)NC2CCCCC2)cc1C,inactive,-3.12%
O=C(CSc1nnnn1C1CCCC1)NCc1ccc2c(c1)OCO2,inactive,–
Cc1ccc(C)c(CN2CCC(CNC(=O)Nc3ccc(F)c(Cl)c3)CC2)c1,inactive,-7.91%
Nc1c(C(=O)Nc2ccc(S(=O)(=O)N3CCCC3)cc2)sc2nc3cc4c(cc3cc12)CCC4,inactive,6.36%
Cc1cccc(/C=C2\Sc3ccc(C(=O)N4CCC(C)CC4)cc3N(C)C2=O)c1,inactive,–
CCCCC1CCC(C(=O)N(C)CC(=O)Nc2cccc(F)c2)CC1 (configuration not stated),0.651 µM (active),20.8%
CN(C)c1nc(NCc2ccccc2)nc(N/N=C/c2ccc(Cl)cc2Cl)n1,inactive,-26.7%
c1cnc(N2CCN(c3ccc4ccccc4n3)CC2)nc1,0.651 µM (active),23.8%
COc1ccccc1C1=CC(=O)C[C@H](c2ccc(Cl)cc2)C1,inactive,-15.5%
O=C(O)C1CC=CCC1C(=O)Nc1ccccc1 (configuration not stated),inactive,–
CN(Cc1ccc(F)cc1)S(=O)(=O)c1nnc(NC(=O)c2ccccc2)s1,inactive,3.05%
CCOc1ccc(CNc2ccc(N3CCN(Cc4ccccc4)CC3)cc2)cc1,2.31 µM (active),–
S=C(NCC1CCCO1)Nc1ccccc1 (configuration not stated),inactive,-0.626%
Cc1ccc(C)c(/C=C2\CCn3c2nc2cc(C(=O)O)ccc2c3=O)c1,inactive,6.53%
O=C(CSc1nc2ccccc2c(=O)n1-c1ccc(F)cc1)NC1CCS(=O)(=O)C1 (configuration not stated),inactive,–
Cc1cc(C(=O)CCC(=O)Nc2ncccc2O)c(C)s1,inactive,23.7%
O=C(CCc1nnc2n(CCc3ccccc3)c(=O)c3ccccc3n12)NCCCN1CCCCC1,inactive,-8.94%
Cc1cc(/C=C2\SC(=S)N(Cc3ccco3)C2=O)c(C)n1-c1cccnc1,23.1 µM (active),–
Cc1cccc(NC(=O)CSc2nc3ccccc3o2)c1,inactive,–
CC1CCCCN1Cc1c(O)ccc2c(=O)c(-c3ccc(Cl)cc3Cl)coc12 (configuration not stated),inactive,-3.44%
